KB-3-1 tox – kills parental KB-3-1 adenocarcinoma cells. KB-3-1 viability, CellTiter-Glo ATP luminescence, 72 h. Potency, µM (titrated, usually from 46.1 µM), usual class: cytotoxic. hit rate 1.4% among 400,000. AID 1347075; note: nearly all actives have a fitted effect of over 60% in size
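Here the drug-naive KB-3-1 line serves as comparator for MDR sub-line selectivity; cells received compound titrations, 72 h at 37 °C, then CellTiter-Glo readout.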
TDP1 cell noCPT – qHTS for Inhibitors of human tyrosyl-DNA phosphodiesterase 1 (TDP1): qHTS in cells in absence of CPT; Potency, µM (highest dose often 46.2 µM), for the others: at the highest dose activity change, negative = growth inhibition, hits mostly inhibitors; DT40 Tdp1-/- hTDP1 cells, no CPT, ATP luminescence, 48 h; hit rate 15% among 420,000; AID 686978, 2013; note: nearly all actives have a fitted effect of over 55% in size
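DT40 Tdp1-/-;hTDP1 cells, no CPT (DMSO vehicle only), 400 cells/well; compounds pin-transferred; ≥48 hr, 37 °C; CellTiter-Glo 30 min RT dark, luminescence read.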
HT1080-NT tox – kills 2HG-producing HT-1080-NT fibrosarcoma cells; HT-1080-NT fibrosarcoma viability, CellTiter-Glo ATP luminescence, 48 h; AID 686970; hit rate 1.6% among 360,000; Potency, µM (series often up to 46.1 µM), without a hit: top-dose activity, negative = less viability, hits mostly cytotoxic;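 note: NT is the 2HG producing partner of a matched IDH1 knockdown line; 0% = DMSO-treated cells and -100% = media-only wells without cells; nearly all actives have a fitted effect of over 55% in size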
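Luminescent CellTiter-Glo readout after 48 hours of compound exposure at 37 degrees C defined viability of HT-1080-NT cells. Activity was normalized to DMSO wells and cell-free media wells; concentration-response curves were fitted and assigned curve classes.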
HT1080 IDH1KD tx – kills HT-1080 cells with IDH1 knockdown | HT-1080 IDH1 knockdown viability, ATP luminescence, 48 h | Potency, µM (doses to about 46.1 µM), without a hit: at the highest dose activity, negative = toxicity, actives largely listed as cytotoxic | hit rate 2% among 360,000 | AID 686971;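 note: 0% = DMSO wells and -100% = cell-free medium wells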
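Viability of IDH1-knockdown HT-1080 fibrosarcoma cells was assessed by CellTiter-Glo after 48 h at 37 °C with titrated compound; concentration-effect curves were classified by fit quality and response size.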
TDP1 cell CPT – DT40-hTDP1 cell growth loss with CPT. hit rate 12% among 420,000. Potency, µM (top dose mostly 46.2 µM), for inactives: top-dose activity change, negative = growth inhibition, most hits filed as inhibitors. chicken DT40 Tdp1-/-;hTDP1 cells + 20 nM CPT, ATP luminescence, 48 h; note: nearly all actives have a fitted effect of over 55% in size
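Chicken DT40 Tdp1-/- cells complemented with human TDP1, 400 cells/well, exposed to compounds plus 20 nM camptothecin for at least 48 h at 37 C; viability read as ATP content by CellTiter-Glo luminescence.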
KB-V1 cytotox – kills drug-selected multidrug resistant KB-V1 cells; KB-V1 MDR cells viability, CellTiter-Glo, 72 h; Potency, µM (highest dose often 46.1 µM), most hits filed as cytotoxic; hit rate 3.4% among 400,000; AID 1347076; note: nearly all actives have a fitted effect of over 60% in size
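Compound-treated KB-V1 multidrug-resistant cells, 72 h, 37 degrees C; viability by CellTiter-Glo. Fitted qHTS curves give the values.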
* marks the source's active call; other numbers are inactive results; i = inactive; u = inconclusive; x = no result given; [ ] = another dose, or the depositor's remark. This is a sample that favours compounds with a hit; in the whole collection about 19% have one here. Calls come from the whole dose curve; as a rule, active = well fitted curve in the direction sought with a large enough effect; inconclusive = small, poorly fitted or top-dose-only effect, or another doubt; inactive = no such curve, though single readings can be large; an effect the other way counts as inactive or inconclusive. Unless noted, % is set by controls: 0 for no effect and ±100 for the full control effect; potency is the fitted concentration of half-maximal effect.

SMILES	KB-3-1 tox	TDP1 cell noCPT	HT1080-NT tox	HT1080 IDH1KD tx	TDP1 cell CPT	KB-V1 cytotox
CCCCn1c(SCC(=O)Nc2ccc(F)cc2)nc2c(sc3ccccc32)c1=O	i	-20%	x	x	-15%	i
Cc1ccc(C)c(N2CCN(S(=O)(=O)c3ccc4c(c3)CCCN4C(=O)C3CCC3)CC2)c1	u	18µM*	x	x	16µM*	i
O=C(CCC(=O)c1ccc(F)cc1)Nc1cccc(S(=O)(=O)Nc2cccc(Cl)c2)c1	i	23µM*	-19%	-30%	15µM*	i
CC(C)C(=O)Nc1cccc(C(=O)N2CCCCC2C)c1 (stereo not drawn)	i	15µM*	3%	-1%	18µM*	i
COc1ccc(CC(=O)Nc2cccc(-c3nnc(-c4ccco4)o3)c2)cc1	i	7.3µM*	-9%	-11%	7.3µM*	u
OC(c1cccc(Cl)c1)c1nc(-c2ccc(Cl)cc2)cs1 (stereo not drawn)	i	u	-5%	u	u	i
O=C(C(Cc1ccccc1)N1C(=O)c2ccccc2C1=O)N1c2ccccc2CCc2ccccc21 (stereo not drawn)	i	6.5µM*	-16%	-28%	12µM*	u
CN1CCN(C(=O)c2ccccc2NC(=O)c2sc3ccccc3c2Cl)CC1	i	u	-10%	-8%	u	i
COc1ccc(C(=O)Nc2ccccc2C(=O)NCc2cccnc2)cc1OC	x	-9%	0%	1%	3%	x
CC(O)(COc1ccccc1)c1ccc2c(c1)CN(Cc1cccn1-c1ccccn1)CCO2 (stereo not drawn)	x	16µM*	x	x	-11%[9.04 µM]	x
O=C(Nc1ccc2c(c1)OCO2)c1ccc2sc([C@@H]3O[C@H](CO)[C@H](O)[C@H](O)[C@H]3O)nc2c1	i	1%	-28%	-21%	u	i
Cc1ccc(C)c(SCC(=O)OC/C(O)=C(\C#N)c2nc3ccccc3[nH]2)c1	i	u	-28%	-20%	u	i
COc1ccc(CNS(=O)(=O)CCNC(=O)c2ccccc2)cc1	i	4%	-9%	-12%	0%	i
O=C(CCN1C(=O)/C(=C/c2ccccc2Cl)SC1=S)N1CCOCC1	x	3.7µM*	6%	13%	5.2µM*	x
CSc1ncc(C(=O)Nc2ccc(C)c(Cl)c2)c(-c2ccccc2)n1	i	u	x	x	23µM*	i
CCC[N+]1(CC#CCC(c2ccccc2)c2ccccc2)CCCCC1	2.6µM*	1.3µM*	-27%	u	1.5µM*	i
Cc1ccc(S(=O)(=O)N(CC(=O)NC2CCCC2)c2cccc(C)c2)cc1	i	u	10%	7%	-13%	4.1µM*
COc1ccc(-c2cc(=O)oc3cc(OCC(=O)Nc4ccc(CCO)cc4)ccc23)cc1	i	0.52µM*	-4%	-1%	3.7µM*	i
Clc1ccc2nc(-c3ccccc3)c(Cc3ccccc3)n2c1	u	18µM*	18%	10%	u	i
C[N+]1(CC(O)c2ccccc2)CCCCCC1 (stereo not drawn)	i	1%	7%	-1%	9%	i
COc1ccccc1CNC(=O)c1ccc2nc(N3CCCCC3)sc2c1	i	u	x	x	u	i
COc1cc(CNc2ncnc3c2ncn3[C@H]2CN(CCN3CCOCC3)C[C@@H](CO)O2)cc(OC)c1OC	i	-7%	8%	6%	-3%	i
CC(C)(C)c1ccc(NC(=S)NCc2cccnc2)cc1	i	15µM*	4%	1%	u	i
COc1ccccc1-c1ccc2ncnc(N3CCNCC3)c2c1	x	14%	x	x	u	x
OC1CCN(Cc2ccc3c(c2)CN(Cc2ccc(Oc4ncccn4)cc2)CCO3)CC1	x	-8%	x	x	1%	x
SMILES	KB-3-1 tox	TDP1 cell noCPT	HT1080-NT tox	HT1080 IDH1KD tx	TDP1 cell CPT	KB-V1 cytotox
OCCNc1ncnc2c1ncn2[C@H]1CN(Cc2ccc3c(c2)OCO3)C[C@@H](CO)O1	i	0%	4%	1%	-13%	i
Cc1ccc2c(c1)nnn2C1CCN(S(=O)(=O)c2ccc3ccccc3c2)CC1	i	u	u	u	u	21µM*
Nc1nc2c([nH]c(=S)n2C2OC(CO)C(O)C2O)c(=O)[nH]1 (stereo not drawn)	x	3%	x	x	-3%	x
CCCC(=O)N(c1ccc2oc(=O)sc2c1)S(=O)(=O)c1ccccc1	i	21µM*	u	-22%	u	i
Cc1ccc(Cc2c(-c3ccc(Cl)cc3)nc3ccc(Cl)cn23)cc1	i	21µM*	11%	24%	u	i
CCN(Cc1ccncc1)Cc1ccc2c(c1)CN(C(=O)c1ccc(OC)cc1)CCO2	x	-27%	x	x	-1%[9.04 µM]	x
COc1ccc([N+](=O)[O-])cc1NC(=O)CSc1nc(C)c(C)c(C)n1	i	u	21%	16%	u	i
O=C(CCC1CCCN(C(=O)c2cc3ccccc3o2)C1)NCc1ccc(F)c(F)c1 (stereo not drawn)	i	16µM*	2%	1%	16µM*	i
CCc1cc(C(c2ccc(OC)c(OC)c2)N2CCOCC2)c(NC(=O)c2ccccc2)s1 (stereo not drawn)	i	21µM*	-5%	-29%	u	u
CCOC(=O)c1c(S(=O)(=O)N2CCC(C(=O)Nc3ccccc3OC)CC2)c(C)n(CC)c1C	i	16%	x	x	-9%	u
COc1ccc(N2CCN(C(=O)C3CCN(S(=O)(=O)N4CCOCC4)CC3)CC2)cc1	i	13µM*	-6%	-3%	u	i
CCc1ccc(C(=O)COC(=O)C(Cc2c[nH]c3ccccc23)NC(=O)c2ccc(CC)cc2)cc1 (stereo not drawn)	i	u	x	x	u	i
Cn1c(=O)c2cc(NC(=S)NCc3ccccc3F)ccc2n1Cc1cccc(C(F)(F)F)c1	i	u	-11%	0%	21µM*	i
O=C(Nc1ccc(F)c(Cl)c1)C1CCCN(c2ncnc3onc(-c4ccc(F)cc4)c23)C1 (stereo not drawn)	i	15µM*	x	x	-80%	i

Source: PubChem BioAssay
